Data reported in ChEMBL document CHEMBL1961873, “Compounds: GSK PKIS; Assays: Nanosyn kinase panel” (2012).

Key:
[1] = molecular target: T1, Ephrin type-B receptor 2 (Homo sapiens) (UniProt P29323); conditions: at 1 µM
T1 sequence (whole entry): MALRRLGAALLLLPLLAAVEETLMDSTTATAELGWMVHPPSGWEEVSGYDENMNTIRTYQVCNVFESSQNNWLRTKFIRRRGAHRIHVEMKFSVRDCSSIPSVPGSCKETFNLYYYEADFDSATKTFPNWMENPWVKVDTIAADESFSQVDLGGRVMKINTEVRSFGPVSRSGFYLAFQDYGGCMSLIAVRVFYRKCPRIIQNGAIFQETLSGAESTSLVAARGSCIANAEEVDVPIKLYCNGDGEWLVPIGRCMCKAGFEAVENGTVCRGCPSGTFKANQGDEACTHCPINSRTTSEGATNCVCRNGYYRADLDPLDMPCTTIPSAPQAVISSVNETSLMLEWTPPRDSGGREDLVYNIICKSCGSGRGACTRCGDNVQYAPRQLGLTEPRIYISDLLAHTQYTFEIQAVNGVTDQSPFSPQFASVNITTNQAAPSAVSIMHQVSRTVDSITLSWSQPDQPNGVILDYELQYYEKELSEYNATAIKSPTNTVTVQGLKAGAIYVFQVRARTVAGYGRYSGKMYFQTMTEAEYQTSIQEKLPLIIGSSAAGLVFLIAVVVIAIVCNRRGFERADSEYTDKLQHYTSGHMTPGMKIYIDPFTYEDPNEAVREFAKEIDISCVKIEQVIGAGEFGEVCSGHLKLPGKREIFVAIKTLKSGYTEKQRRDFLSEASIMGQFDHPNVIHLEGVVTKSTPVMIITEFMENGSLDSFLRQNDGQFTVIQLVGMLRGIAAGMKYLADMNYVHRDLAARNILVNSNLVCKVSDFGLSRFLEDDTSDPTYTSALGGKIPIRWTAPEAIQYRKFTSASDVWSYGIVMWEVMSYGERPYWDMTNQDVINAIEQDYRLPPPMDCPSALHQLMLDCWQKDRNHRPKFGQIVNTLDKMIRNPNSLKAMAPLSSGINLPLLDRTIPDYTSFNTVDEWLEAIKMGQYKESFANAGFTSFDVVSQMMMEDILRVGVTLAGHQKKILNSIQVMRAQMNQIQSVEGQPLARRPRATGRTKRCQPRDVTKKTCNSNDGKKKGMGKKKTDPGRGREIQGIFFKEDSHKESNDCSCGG

[2] = molecular target: T2, Ephrin type-B receptor 3 (Homo sapiens) (UniProt P54753); conditions: at 0.1 µM
T2 sequence (whole entry): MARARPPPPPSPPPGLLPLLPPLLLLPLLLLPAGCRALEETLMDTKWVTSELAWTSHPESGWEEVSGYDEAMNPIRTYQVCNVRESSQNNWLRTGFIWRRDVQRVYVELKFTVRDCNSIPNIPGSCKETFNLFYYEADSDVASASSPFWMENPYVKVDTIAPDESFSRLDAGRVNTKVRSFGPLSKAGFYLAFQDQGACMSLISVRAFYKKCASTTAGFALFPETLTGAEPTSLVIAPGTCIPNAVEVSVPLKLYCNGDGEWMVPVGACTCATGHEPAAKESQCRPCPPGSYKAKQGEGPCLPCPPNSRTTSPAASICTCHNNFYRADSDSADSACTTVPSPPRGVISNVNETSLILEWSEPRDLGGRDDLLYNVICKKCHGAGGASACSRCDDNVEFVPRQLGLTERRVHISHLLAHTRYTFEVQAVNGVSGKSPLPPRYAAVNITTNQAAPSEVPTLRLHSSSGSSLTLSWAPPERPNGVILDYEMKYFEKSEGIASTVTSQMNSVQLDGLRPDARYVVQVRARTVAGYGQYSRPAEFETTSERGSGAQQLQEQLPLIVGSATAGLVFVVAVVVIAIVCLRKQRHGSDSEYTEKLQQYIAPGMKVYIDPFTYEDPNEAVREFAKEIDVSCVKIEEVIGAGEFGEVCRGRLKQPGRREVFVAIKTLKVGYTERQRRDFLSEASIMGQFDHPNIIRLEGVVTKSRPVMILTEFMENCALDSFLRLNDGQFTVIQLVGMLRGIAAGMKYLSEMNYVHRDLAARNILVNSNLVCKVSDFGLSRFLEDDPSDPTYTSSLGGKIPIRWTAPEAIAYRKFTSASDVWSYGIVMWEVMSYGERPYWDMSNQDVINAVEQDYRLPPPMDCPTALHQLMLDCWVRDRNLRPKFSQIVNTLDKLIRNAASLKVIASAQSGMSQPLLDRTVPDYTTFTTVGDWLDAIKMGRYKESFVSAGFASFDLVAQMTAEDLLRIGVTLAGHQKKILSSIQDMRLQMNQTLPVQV

[3] = molecular target: T2, Ephrin type-B receptor 3 (Homo sapiens); conditions: at 1 µM
[4] = molecular target: T3, Ephrin type-B receptor 4 (Homo sapiens) (UniProt P54760); conditions: at 0.1 µM
T3 sequence (whole entry): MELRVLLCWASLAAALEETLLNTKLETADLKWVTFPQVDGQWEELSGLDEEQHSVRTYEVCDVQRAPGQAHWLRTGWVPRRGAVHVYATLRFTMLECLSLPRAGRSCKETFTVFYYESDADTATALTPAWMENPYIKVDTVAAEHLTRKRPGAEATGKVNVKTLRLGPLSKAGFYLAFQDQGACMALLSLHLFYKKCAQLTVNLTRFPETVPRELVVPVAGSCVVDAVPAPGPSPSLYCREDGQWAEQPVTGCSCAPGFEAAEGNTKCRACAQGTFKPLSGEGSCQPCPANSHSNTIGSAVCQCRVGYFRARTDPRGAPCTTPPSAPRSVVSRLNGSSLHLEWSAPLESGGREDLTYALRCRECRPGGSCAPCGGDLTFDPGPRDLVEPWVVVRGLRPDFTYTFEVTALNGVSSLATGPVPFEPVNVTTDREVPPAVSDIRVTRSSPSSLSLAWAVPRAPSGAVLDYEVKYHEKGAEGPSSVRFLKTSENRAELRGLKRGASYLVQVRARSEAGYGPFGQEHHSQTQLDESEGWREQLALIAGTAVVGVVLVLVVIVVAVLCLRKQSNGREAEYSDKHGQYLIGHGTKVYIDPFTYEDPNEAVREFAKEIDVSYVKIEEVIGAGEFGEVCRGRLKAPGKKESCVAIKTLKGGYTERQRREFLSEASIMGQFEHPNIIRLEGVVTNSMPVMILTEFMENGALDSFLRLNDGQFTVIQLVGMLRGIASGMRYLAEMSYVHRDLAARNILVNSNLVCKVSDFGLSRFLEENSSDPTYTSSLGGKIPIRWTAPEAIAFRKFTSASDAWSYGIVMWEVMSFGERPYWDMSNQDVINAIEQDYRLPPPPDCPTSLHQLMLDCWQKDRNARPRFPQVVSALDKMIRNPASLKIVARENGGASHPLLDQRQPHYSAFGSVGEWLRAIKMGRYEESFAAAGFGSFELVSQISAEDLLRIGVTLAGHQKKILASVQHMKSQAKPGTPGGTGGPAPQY

[5] = molecular target: T3, Ephrin type-B receptor 4 (Homo sapiens); conditions: at 1 µM
[6] = molecular target: Receptor tyrosine-protein kinase erbB-2 (Homo sapiens) (UniProt P04626); conditions: at 0.1 µM
Chain of Receptor tyrosine-protein kinase erbB-2 (Homo sapiens) (P04626 whole entry): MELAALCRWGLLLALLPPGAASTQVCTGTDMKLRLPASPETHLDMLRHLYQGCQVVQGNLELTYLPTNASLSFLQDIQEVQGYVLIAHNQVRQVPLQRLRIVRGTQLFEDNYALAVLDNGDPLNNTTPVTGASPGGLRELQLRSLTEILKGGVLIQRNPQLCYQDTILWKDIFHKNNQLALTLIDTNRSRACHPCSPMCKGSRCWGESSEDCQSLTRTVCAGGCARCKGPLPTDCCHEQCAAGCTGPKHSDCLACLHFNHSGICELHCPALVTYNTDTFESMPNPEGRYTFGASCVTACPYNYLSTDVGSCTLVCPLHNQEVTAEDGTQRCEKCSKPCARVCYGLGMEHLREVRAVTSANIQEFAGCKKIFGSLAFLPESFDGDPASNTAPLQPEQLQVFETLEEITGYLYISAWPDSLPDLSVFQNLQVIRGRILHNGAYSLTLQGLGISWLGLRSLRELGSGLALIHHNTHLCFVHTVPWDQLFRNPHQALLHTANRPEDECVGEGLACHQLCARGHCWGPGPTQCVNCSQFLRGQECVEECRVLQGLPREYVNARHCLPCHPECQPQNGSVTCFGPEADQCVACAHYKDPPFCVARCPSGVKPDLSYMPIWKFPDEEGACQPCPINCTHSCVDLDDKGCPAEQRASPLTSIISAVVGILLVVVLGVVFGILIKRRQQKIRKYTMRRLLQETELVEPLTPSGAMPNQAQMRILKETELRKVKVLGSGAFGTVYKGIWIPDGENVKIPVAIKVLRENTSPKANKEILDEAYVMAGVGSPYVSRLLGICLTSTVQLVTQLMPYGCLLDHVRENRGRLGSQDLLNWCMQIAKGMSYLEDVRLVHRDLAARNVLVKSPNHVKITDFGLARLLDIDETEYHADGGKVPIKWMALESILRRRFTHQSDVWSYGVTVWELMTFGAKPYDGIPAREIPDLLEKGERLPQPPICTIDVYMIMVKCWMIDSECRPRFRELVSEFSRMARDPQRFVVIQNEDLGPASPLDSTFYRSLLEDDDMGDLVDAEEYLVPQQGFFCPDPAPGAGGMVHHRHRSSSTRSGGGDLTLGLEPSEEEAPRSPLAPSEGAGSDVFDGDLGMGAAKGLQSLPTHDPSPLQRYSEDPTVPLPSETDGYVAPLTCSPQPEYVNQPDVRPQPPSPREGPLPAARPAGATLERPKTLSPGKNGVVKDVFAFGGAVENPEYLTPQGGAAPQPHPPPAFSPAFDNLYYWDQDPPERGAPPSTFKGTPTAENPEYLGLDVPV

[7] = molecular target: Receptor tyrosine-protein kinase erbB-2 (Homo sapiens) (UniProt P04626); conditions: at 1 µM
[8] = molecular target: Receptor tyrosine-protein kinase erbB-4 (Homo sapiens) (UniProt Q15303); conditions: at 0.1 µM
Chain of Receptor tyrosine-protein kinase erbB-4 (Homo sapiens) (Q15303 whole entry): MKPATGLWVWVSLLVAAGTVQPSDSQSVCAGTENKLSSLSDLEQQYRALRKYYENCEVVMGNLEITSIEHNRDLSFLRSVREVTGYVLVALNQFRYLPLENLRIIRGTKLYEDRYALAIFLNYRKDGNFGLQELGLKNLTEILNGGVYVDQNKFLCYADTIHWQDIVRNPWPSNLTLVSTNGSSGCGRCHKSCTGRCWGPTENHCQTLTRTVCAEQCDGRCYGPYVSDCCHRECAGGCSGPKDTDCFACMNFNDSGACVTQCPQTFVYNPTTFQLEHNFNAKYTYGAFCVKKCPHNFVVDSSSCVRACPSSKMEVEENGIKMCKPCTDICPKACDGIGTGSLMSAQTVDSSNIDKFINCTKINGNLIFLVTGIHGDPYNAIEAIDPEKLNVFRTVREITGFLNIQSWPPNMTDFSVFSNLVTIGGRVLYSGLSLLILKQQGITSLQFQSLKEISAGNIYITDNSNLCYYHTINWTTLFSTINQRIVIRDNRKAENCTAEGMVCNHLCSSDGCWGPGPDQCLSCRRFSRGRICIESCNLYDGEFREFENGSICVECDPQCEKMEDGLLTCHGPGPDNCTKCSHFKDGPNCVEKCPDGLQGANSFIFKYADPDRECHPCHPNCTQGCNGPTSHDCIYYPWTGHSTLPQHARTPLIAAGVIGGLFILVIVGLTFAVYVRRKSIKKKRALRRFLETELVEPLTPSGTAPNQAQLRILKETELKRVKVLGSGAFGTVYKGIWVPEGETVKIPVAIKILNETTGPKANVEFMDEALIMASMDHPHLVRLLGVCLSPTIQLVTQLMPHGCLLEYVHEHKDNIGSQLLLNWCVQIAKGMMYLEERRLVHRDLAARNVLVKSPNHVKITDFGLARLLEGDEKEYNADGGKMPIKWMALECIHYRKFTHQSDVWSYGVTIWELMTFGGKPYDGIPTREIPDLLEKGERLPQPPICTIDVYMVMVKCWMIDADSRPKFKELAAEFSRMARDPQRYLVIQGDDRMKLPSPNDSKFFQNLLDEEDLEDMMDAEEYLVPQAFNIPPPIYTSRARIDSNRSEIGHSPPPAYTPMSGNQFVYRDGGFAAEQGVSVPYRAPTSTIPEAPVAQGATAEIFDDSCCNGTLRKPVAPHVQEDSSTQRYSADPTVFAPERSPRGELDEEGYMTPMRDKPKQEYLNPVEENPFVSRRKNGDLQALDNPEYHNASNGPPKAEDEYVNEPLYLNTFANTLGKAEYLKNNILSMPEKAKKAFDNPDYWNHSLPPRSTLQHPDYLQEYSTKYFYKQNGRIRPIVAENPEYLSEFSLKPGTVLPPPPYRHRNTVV

[9] = molecular target: Receptor tyrosine-protein kinase erbB-4 (Homo sapiens) (UniProt Q15303); conditions: at 1 µM
[10] = molecular target: Tyrosine-protein kinase Fer (Homo sapiens) (UniProt P16591); conditions: at 0.1 µM;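 also: reported figures are averaged percent inhibition of FER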
Chain of Tyrosine-protein kinase Fer (Homo sapiens) (P16591 whole entry, looked up): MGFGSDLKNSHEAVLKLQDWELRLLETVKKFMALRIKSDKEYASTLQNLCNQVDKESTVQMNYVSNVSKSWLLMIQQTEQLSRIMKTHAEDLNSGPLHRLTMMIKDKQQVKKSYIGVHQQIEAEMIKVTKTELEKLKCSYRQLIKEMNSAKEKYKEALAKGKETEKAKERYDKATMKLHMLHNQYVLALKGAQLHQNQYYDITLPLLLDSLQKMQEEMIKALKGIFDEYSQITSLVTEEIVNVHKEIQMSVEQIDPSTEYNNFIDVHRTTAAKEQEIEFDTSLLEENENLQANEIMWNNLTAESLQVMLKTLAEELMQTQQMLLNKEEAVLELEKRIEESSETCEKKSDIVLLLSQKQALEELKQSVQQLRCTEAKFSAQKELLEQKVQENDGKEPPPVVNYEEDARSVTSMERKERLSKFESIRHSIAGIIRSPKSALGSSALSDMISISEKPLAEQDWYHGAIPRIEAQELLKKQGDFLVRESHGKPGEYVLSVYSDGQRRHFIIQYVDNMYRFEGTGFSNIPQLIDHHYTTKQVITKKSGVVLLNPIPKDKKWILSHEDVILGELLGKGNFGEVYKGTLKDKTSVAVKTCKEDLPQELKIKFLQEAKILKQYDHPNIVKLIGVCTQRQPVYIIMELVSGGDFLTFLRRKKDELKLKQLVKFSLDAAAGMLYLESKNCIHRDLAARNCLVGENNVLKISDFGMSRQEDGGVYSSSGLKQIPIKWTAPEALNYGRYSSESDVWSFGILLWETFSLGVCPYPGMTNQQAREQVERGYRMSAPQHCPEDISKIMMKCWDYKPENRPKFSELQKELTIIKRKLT

| Structure (SMILES) | inhibition [1] | inhibition [2] | inhibition [3] | inhibition [4] | inhibition [5] | inhibition [6] | inhibition [7] | inhibition [8] | inhibition [9] | inhibition [10] |
| --- | --- | --- | --- | --- | --- | --- | --- | --- | --- | --- |
| CCS(=O)(=O)c1ccc(OC)c(Nc2ncc(-c3cccc(C(C)=O)c3)o2)c1 | 21.8% | 3.26% | 5.98% | 1.8% | 6.82% | 2.14% | 6.11% | 7.58% | 11.1% | 1.02% |
| c1ccc(-c2n[nH]cc2-c2ccnc(-c3ccc(OCCn4ccnc4)cc3)c2)nc1 | 0.77% | 1.4% | -0.01% | 0.04% | -0.88% | 0.33% | -1.51% | -1.46% | 3.39% | 1.51% |
| CS(=O)(=O)CCNCc1ccc(-c2ccc3ncnc(Nc4ccc(OCc5ccccc5)cc4)c3c2)o1 | 7.66% | 5.28% | 5.08% | 3.4% | 3% | 15.1% | 73% | 84.6% | 96.6% | 1.45% |
| CS(=O)(=O)Nc1ccc(-c2ccc3c(NC(=O)C4CC4)n[nH]c3c2)cc1 | 11.6% | 4.92% | 4.97% | 2.13% | 4.33% | -0.58% | -2.83% | -5.65% | 9.99% | 9.81% |
| COc1cc(N2CCN(C(C)C)CC2)ccc1Nc1nc(Nc2cccc3ncccc23)c2cc[nH]c2n1 | 2.09% | 1.16% | 0.4% | 0.17% | 0.88% | -0.99% | 2.24% | -0.3% | 5.51% | 7.7% |
| COC(=O)Nc1nc2ccc(Oc3ccc(NC(=O)Nc4cc(C(F)(F)F)ccc4F)cc3)cc2s1 | 83.7% | 16.8% | 36.6% | 29.6% | 73% | -0.44% | -0.72% | 3.56% | 3.36% | 3.43% |
| Cc1ccc(-c2cc3c(NC(=O)C4CC4)ncnc3o2)cc1 | 36.6% | 5.13% | 1.62% | 3.05% | 12.9% | 0.91% | -0.45% | 9.66% | 11.1% | 8.51% |
